The list is not random: actives were taken first. Their share in the collection is about 22%.
Shiga toxin inh = Shiga toxin inhibition; Vero cells, Shiga toxin protein synthesis inhibition reporter; inhibition, % at 38.7 µM; 290,000 compounds, 9.2% hits; AID 2315; in the data active = inhibition mostly above about 28%, no sharp cut-off; inactive = mostly below about 43%; also: 0% is about no effect
LmPK inhibitor = inhibitors of Leishmania mexicana pyruvate kinase. 290,000 compounds, 0.37% hits. Potency, µM (highest dose often 57.5 µM), for inactives: at the top dose activity change, negative = inhibition, usual class: inhibitors. AID 1721. purified LmPK, Kinase-Glo ATP luminescence, 1 h; also: potency is read from the fitted curve at half-maximal effect; % is scaled to controls: 0 for no effect and ±100 for the full control effect
Target sequence (Q27686 whole entry, looked up): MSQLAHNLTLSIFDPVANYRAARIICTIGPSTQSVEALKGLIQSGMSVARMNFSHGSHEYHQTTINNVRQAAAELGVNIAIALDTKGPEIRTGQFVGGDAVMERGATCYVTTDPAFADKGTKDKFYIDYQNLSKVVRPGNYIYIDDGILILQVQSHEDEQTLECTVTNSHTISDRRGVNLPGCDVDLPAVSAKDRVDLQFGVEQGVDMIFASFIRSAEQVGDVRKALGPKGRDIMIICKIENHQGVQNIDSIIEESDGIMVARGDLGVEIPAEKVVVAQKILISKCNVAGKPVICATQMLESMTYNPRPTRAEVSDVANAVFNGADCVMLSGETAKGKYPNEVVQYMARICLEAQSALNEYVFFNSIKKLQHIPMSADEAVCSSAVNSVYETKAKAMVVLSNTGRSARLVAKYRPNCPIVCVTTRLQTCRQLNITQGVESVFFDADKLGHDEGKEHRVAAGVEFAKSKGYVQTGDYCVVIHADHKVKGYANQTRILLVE
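Screened at intermediate enzyme activity to detect both inhibitors and activators: LmPK at 0.1 nM, with a 0.5 nM enzyme column as activation reference. PEP 0.5 mM, ADP 0.1 mM; ATP detected by luminescence after 1 h.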
Pf growth 96h = P. falciparum growth inhibition at 96 hour, primary screen for plastid delayed-death inhibitors | P. falciparum luciferase reporter growth, 96 h | 320,000 compounds, 6.9% hits | AID 504834 | Potency, µM (titrated, usually from 28.7 µM), for inactives: at the top dose activity change, negative = inhibition, most hits filed as inhibitors; also: potency is read from the fitted curve at half-maximal effect; % is scaled to controls: 0 for no effect and ±100 for the full control effect
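Luminescence readout: decreased luciferase signal marks inhibited growth of reporter-expressing P. falciparum in infected red cells (2% hematocrit, 0.05% parasitemia final), exposed to compound two generations (96 h, 37 C, 5% CO2).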
Pf growth 48h = inhibits P. falciparum growth in the first generation, 48 h | P. falciparum luciferase growth in erythrocytes, 48 h | Potency, µM (series often up to 28.7 µM), inactives show top-dose activity change, negative = inhibition, hits mostly inhibitors | 310,000 compounds, 5.9% hits; also: potency is read from the fitted curve at half-maximal effect; % is scaled to controls: 0 for no effect and ±100 for the full control effect
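Cell-based growth assay: transgenic P. falciparum expressing firefly luciferase, cultured in red cells within RPMI 1640 containing 0.5% w/v Albumax, 24 mM bicarbonate and gentamycin. A drop in luciferase activity indicates inhibition.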
Cycloheximide cs = counter-screen hit for Shiga toxin inhibitors, cycloheximide; cell reporter, cycloheximide protein synthesis inhibition counterscreen; max response, %; 300,000 compounds, 12% hits; in the data active = max response mostly above about 13%, no sharp cut-off; inactive = mostly below about 14%; also: read at 38.3 µM for the half of the compounds with a filed dose; 0% is about no effect
Numbers without * were called inactive; i = inactive; u = inconclusive; x = no result shown; [ ] = another dose, or the depositor's remark. Unless noted, calls follow the shape of the dose curve; as a rule, active = well fitted inhibition curve with a large enough effect; inconclusive = small, poorly fitted or top-dose-only effect, or another doubt; inactive = no such curve, though single readings can be large or run the other way.

SMILES	Shiga toxin inh	LmPK inhibitor	Pf growth 96h	Pf growth 48h	Cycloheximide cs
Nc1n[nH]c(N)c1N=Nc1ccc(F)cc1	23	0%	10%	74%	33*
O=C(Cc1cccc2ccccc12)NCC1CCCO1 (centres undefined)	32	-2%	7%	-1%	8
CCOC(=O)c1c(C)[nH]c2c1cc(O)c1ccccc12	65*	3%	u	0.15µM*	34*
Cc1nnc2c3cnn(-c4ccc(Cl)cc4)c3ncn12	77*	4%	2%	96%	27*
CCOC(=O)N1CCN(C(=O)C2CCN(Cc3cccc(OCc4ccccc4)c3)CC2)CC1	-8	-1%	4.7µM*	5%	-2
CCOC(=O)c1n[nH]n(-c2cc(Cl)cc(Cl)c2)c1=O	-8	0%	6%	u	-2
Cc1ccsc1/C=N\NC(=O)CC(=O)NCc1ccccc1	-16	0%	25%	12%	-2
CCCCOc1ccc(/C=C/C(=O)OCC(=O)NC(=O)NCC(C)C)cc1OCC	-11	1%	19%	0%	8
CCC(C)NC(=O)CSc1nc2ccsc2c(=O)n1-c1ccc(OC)cc1 (centres undefined)	-17	1%	12µM*	-20%	1
CC1CCCC(NC(=O)COC(=O)c2ccc(Cl)nc2)C1C (centres undefined)	x	x	-18%	-9%	x
Cc1cc(C)nc(NCCO)n1	9	1%	16%	0%	2
O=C1CCCN1c1nccs1	0	-1%	6%	7%	-3
COc1cc(/C=C/C(=O)OC2CC3CCC2(C)C3(C)C)ccc1O (centres undefined)	23	2%	3%	u	14*
NS(=O)(=O)c1ccc(N/N=C/c2cn(-c3ccccc3)nc2-c2cccs2)c([N+](=O)[O-])c1	7	-4%	3.3µM*	1.5µM*	6
Nc1nonc1-c1noc(CCCN2C(=O)c3ccccc3C2=O)n1	98*	0%	87%	83%	112*
Cc1ccc(C(=O)NC(=C(Cl)Cl)S(=O)(=O)c2ccc(Cl)cc2)cc1	87*	7%	6%	5%	48*
COc1ccc2c(c1)cc1c(=O)n(CC(=O)NCCCN3CCOCC3)nc(C)n12	-2	3%	70%	19%	-4
CC1SCC(=NOCc2c(Cl)cccc2Cl)CS1 (centres undefined)	62*	-3%	-6%	18%	12
CN(Cc1cnn(C)c1)C(=O)C1CCCCC1C(=O)O (centres undefined)	-7	-3%	38%	7%	7
OCCN1CCN(c2nc(NCc3ccco3)c3ccccc3n2)CC1	10	1%	9.3µM*	u	2
CN(C)c1ccc(/C=C(/NC(=O)c2ccccc2Cl)C(=O)NCCN2CCOCC2)cc1	-9	1%	0%	6%	9
C(=N\Nc1nn2cnnc2c2ccccc12)/c1ccco1	6	-4%	7%	63%	12
O=C(Nc1ccc(F)cc1)c1cc(S(=O)(=O)N2CCOCC2)cs1	-5	-7%	12µM*	28%	0
O=C(CN(Cc1cccs1)C(=O)CCC(=O)Nc1ccccn1)NCc1ccccc1	-19	-5%	57%	2%	-1
COCCCNc1oc(-c2ccccc2F)nc1C#N	34	-3%	21%	x	24*
SMILES	Shiga toxin inh	LmPK inhibitor	Pf growth 96h	Pf growth 48h	Cycloheximide cs
CCC1CCC(N2CCN(c3ccc([N+](=O)[O-])cc3)CC2)CC1 (centres undefined)	10	-1%	u	u	7
COc1ccc(CNC(=O)CCN2C(=O)[C@@H]3Cc4ccccc4CN3C2=O)cc1	-11	2%	u	16%	-3
Cc1nc(-c2cccc(S(=O)(=O)N3CC(C)OC(C)C3)c2)cs1 (centres undefined)	11	1%	u	-9%	-1
CCN(CC)CCOC(=O)[C@@H](Cc1cccc2ccccc12)C[C@@H]1CCCO1	x	x	-12%[12.8 µM]	5%[12.8 µM]	x
c1ccc(CN2CCN(Cc3ccc4ccccc4c3)CC2)cc1	15	3%	0.93µM*	u	8
Cc1c(C(=O)NCc2ccccc2CN2CCCC2)oc2c(F)cccc12	x	x	u	13µM*	x
CCCCN1CCc2c([nH]c3ccccc23)C1=O	95*	1%	-6%	84%	35*
CCOc1ccc(N=C2NC(=O)C(CC(=O)Nc3ccccc3)S2)cc1 (centres undefined)	1	0%	5%	8.3µM*	7
CCN1C(=O)[C@H]2[C@@H](c3ccc(-c4ccc(OC)cc4)cc3)N3CCCC[C@@]3(C(=O)OC)[C@H]2C1=O	x	x	u	15µM*	x
Oc1[nH]c2ccccc2c1C=Nc1ccc2c(c1)OCCO2	53	u	-1%	21%	32*
Cc1ccc(CNC(=O)CN2C(=O)COc3ccc(S(=O)(=O)N4CCCCC4)cc32)o1	10	6%	-16%	7%	9
Cn1c(=O)c2c(ncn2CC(=O)N2CCCc3ccccc32)n(C)c1=O	-4	0%	171%	37%	3
CCOc1ccc(C2=Nc3ccccc3C(c3ccc(N4CCOCC4)cc3)=NN2)cc1	163*	-5%	u	u	46*
CCC(=O)Nc1ccc(N2CCN(C(=O)c3ccco3)CC2)c(Cl)c1	11	-4%	u	-11%	10
CCOc1ccccc1C(=O)NCC(=O)Nc1ccc(-c2ccccc2)cc1	39	-2%	26%	7%	9
NC1=NC[C@H](c2ccccc2)N1CCc1cc(C(F)(F)F)cc(C(F)(F)F)c1	-2	-1%	3.7µM*	13µM*	-4
Nc1nc(-c2ccco2)nn1S(=O)(=O)c1ccccc1	28	0%	10%	-7%	-3
O=C(CC1=NCCNC(c2ccccc2)C1)c1ccccc1O (centres undefined)	36*	9%	u	2%	32*
O=C(COc1ccccc1Cc1ccccc1)Nc1cccnc1	x	x	u	-27%	x
CCc1nc2ccccc2c(NC(=O)CN2CCC(C)CC2)c1C	-9	-5%	7.4µM*	-7%	-6
Cc1ccc(C2=NCCn3nc4cc(C(F)(F)F)ccc4c32)cc1	x	x	38%	u	x
CCc1c(C)sc(NC(=S)Nc2cccnc2)c1C(=O)OC	22*	6%	10%	28%	-2
COc1ccc(OC)c(N/C(C)=C/C(=O)c2ccccc2)c1	27*	0%	11%	126%	91*
CCOC(=O)c1nc2cc3n(c(C)c-2c1C)C(C)C(C)=C3C (centres undefined)	-8	-2%	2.3µM*	7.4µM*	7
CCOc1ccc2nc(N3C(=O)/C(=C/c4ccc(Cl)cc4)NC3=S)sc2c1	2	2%	u	11%	13*
